# Measurements as given in PubChem BioAssay.
# Calls of active or inactive are those of the source. Unless noted, no rule for the calls is given here.
# Experiments:
# [1] = resazurin metabolic signal in HepG2 cells – cell-based, resazurin fluorescence, 24 h, PK04 Diversity Set, profiling panel (AID 1172); conditions: HepG2 viability, higher = more signal
# [2] = budding yeast growth changes without added modifier – OD600, strain BY4716, 24 h, basal condition, primary screen (AID 1173); conditions: S. cerevisiae BY4716 growth, OD600, 24 h; higher = more signal, called active from +8 up or from −8 down
# [3] = viability profiling in MM1S myeloma cells – cell-based, resazurin fluorescence, basal, 24 h, PK04 Diversity Set, profiling panel (AID 1174); conditions: higher = more signal, called active from +8 up or from −8 down;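 also: MM1S multiple myeloma cell line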
# [4] = target: Dihydroorotate dehydrogenase (quinone), mitochondrial (Plasmodium falciparum (isolate 3D7)) (UniProt Q08210); assay: inhibition of P. falciparum DHODH – biochemical, C-terminal His tag, absorbance 600 nm, primary screen (AID 1175); conditions: PfDHODH enzyme, DCIP absorbance 600 nm; higher = more signal, called active from +8 up or from −8 down;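 also: recombinant parasite enzyme with a five histidine tag at its C terminus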
# Dihydroorotate dehydrogenase (quinone), mitochondrial (Plasmodium falciparum (isolate 3D7)), sequence (Q08210 whole entry, looked up): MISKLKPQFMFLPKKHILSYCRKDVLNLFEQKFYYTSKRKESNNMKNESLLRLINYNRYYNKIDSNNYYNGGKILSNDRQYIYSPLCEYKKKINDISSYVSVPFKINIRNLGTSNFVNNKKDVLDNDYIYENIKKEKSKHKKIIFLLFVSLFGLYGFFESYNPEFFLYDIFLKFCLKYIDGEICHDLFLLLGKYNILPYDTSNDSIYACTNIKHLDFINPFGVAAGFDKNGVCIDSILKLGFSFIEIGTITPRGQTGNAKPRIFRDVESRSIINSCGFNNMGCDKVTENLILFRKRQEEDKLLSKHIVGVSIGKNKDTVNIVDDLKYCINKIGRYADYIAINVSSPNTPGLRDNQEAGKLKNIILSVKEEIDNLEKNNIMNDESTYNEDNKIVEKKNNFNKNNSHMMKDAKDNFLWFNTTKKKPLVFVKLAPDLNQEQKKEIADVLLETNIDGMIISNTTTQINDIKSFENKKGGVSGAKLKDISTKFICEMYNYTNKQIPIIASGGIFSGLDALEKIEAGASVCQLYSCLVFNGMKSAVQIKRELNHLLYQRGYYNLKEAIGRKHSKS
# [5] = inhibition of PAO1 biofilm formation – strain PAO1, LB-PBS medium, absorbance 600 nm, primary screen (AID 1176); conditions: P. aeruginosa PAO1 growth/biofilm, A600, 12 h; higher = more signal
# [6] = growth modulation of vineyard yeast isolate – strain RM11-1a, OD600, basal, 24 h, primary screen (AID 1177);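 also: cultures grown under basal conditions with no added stressor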; conditions: S. cerevisiae RM11-1a growth, OD600, 24 h; higher = more signal, called active from +8 up or from −8 down
# [7] = growth of efflux-deficient E. coli DRC39 – strain DRC39, OD650, 24 h, E. coli filamentation inducers, primary screen (AID 1178);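 also: growth measured as culture turbidity by optical density at 650 nm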; conditions: E. coli DRC39 acrAB, higher = more signal, called active from +8 up or from −8 down
# [8] = growth of efflux-deficient E. coli DRC39 – strain DRC39, OD650, 48 h, E. coli filamentation inducers, primary screen (AID 1179);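 also: screen aims at cell division blockers that make cells filament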; conditions: E. coli DRC39 delta-acrAB growth, higher = more signal, called active from +8 up or from −8 down
# [9] = viability profiling in RPMI8226 myeloma cells – cell-based, resazurin fluorescence, basal, 24 h, PK04 Diversity Set, profiling panel (AID 1180); conditions: higher = more signal;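 also: RPMI8826 multiple myeloma cell line at 5000 cells per well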
# [10] = target: E3 ubiquitin-protein ligase XIAP (Homo sapiens) (UniProt P98170); assay: small molecules binding XIAP protein – biophysical, small-molecule microarray, fluorescence 635 nm, primary screen (AID 1181); conditions: higher = more signal;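 also: score merges 667 nm emission and signal to noise over triplicate slides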
# E3 ubiquitin-protein ligase XIAP (Homo sapiens), sequence (P98170 whole entry, looked up, the tested form may be a part): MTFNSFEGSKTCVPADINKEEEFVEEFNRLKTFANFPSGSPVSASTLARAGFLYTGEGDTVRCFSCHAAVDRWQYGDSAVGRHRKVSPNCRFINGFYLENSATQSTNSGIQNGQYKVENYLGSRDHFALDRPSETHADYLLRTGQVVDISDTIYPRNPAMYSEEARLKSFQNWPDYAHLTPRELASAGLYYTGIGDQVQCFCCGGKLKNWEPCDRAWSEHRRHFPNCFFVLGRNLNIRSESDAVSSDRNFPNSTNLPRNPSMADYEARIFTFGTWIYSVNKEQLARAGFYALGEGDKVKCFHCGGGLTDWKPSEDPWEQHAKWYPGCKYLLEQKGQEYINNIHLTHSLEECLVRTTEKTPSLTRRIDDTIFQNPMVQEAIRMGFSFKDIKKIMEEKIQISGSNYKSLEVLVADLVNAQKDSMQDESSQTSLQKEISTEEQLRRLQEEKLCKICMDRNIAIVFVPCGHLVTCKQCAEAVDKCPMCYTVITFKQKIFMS
# [11] = tested on: XIP peptide (Xip251-270) binding; assay: XIP fragment 251-270 binding compounds – biochemical, small-molecule microarray, fluorescence 635/667 nm, 0.1 µg/mL protein, primary screen (AID 1182); conditions: fluorescent protein binding, 635 nm, higher = more signal, called active from +8 up or from −8 down
# XIP peptide (Xip251-270) = assay: compounds binding XIP fragment 251-270 – biochemical, small-molecule microarray, fluorescence 635/667 nm, 0.5 µg/mL protein, primary screen (AID 1183); conditions: fluorescence 635 nm, higher = more signal
# [12] = blood-stage malaria parasite viability loss – strain 3D7, DAPI fluorescence, 100 nL, primary screen (AID 1184);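 also: parasites grown inside human red blood cells in medium with human serum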; conditions: P. falciparum 3D7 growth, 3 d, higher = more signal
# [13] = target: Homeobox protein Hox-A13 (Mus musculus) (UniProt Q62424); assay: disruptors of Hoxa13 oligonucleotide interaction – biochemical, fluorescence polarization, labeled oligonucleotide, primary screen (AID 1185); conditions: Hoxa13:DNA binding, 15 min, higher = more signal, called active from +8 up or from −8 down
# Homeobox protein Hox-A13 (Mus musculus), sequence (Q62424 whole entry, looked up): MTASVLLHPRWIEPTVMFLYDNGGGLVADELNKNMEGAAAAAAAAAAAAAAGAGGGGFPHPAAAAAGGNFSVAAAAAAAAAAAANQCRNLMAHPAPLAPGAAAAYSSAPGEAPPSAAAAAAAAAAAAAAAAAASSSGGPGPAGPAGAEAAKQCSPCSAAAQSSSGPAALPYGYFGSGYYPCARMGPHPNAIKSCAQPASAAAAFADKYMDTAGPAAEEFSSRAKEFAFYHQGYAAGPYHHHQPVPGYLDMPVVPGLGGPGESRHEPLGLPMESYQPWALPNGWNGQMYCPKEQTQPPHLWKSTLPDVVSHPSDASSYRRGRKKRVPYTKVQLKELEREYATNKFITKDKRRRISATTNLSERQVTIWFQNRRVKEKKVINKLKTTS
# [14] = blockers of DNA damage checkpoint Chk1 activation – imaging, HeLa, hydroxyurea, phospho-Chk1 antibody, percent positive cells, primary screen (AID 1186); conditions: hydroxyurea-induced phospho-Chk1 immunofluorescence imaging, higher = more signal
# [15] = blockers of DNA damage checkpoint Chk1 activation – imaging, HeLa, hydroxyurea, phospho-Chk1 nuclear intensity, primary screen (AID 1187); conditions: hydroxyurea-induced phospho-Chk1 immunofluorescence imaging, higher = more signal
Structure (SMILES),z-score [1],z-score [2],z-score [3],composite z-score [4],z-score [5],z-score [6],z-score [7],z-score [8],z-score [9],composite z-score [10],composite z-score [11],composite z-score (XIP peptide (Xip251-270)),z-score [12],z-score [13],z-score [14],z-score [15]
C=CC(CO)NC(=O)OCC1c2ccccc2-c2ccccc21 (configuration not stated),0.072,-1.46 (inactive),0.358 (inactive),-1.28 (inactive),0.0117 (inactive),-0.917 (inactive),-0.712 (inactive),-0.616 (inactive),0.388,-0.125,1.62 (inactive),0.162,1.42,0.0393 (inactive),0.145 (inactive),0.42 (inactive)
C=C(COC)/C(=C/C[C@@H](OC(C)=O)c1ccccc1OCCO)c1cc(C(=O)OC)ccc1OC,-0.0418,0.487 (inactive),-0.705 (inactive),-0.069 (inactive),0.543 (inactive),0.759 (inactive),0.013 (inactive),-0.199 (inactive),-0.316,-0.0279,-0.0801 (inactive),0.587,-2.76,-4.47 (inactive),-0.503 (inactive),0.169 (inactive)
O=C1N(Cc2ccccc2)c2ccccc2[C@H]2OC(c3ccc(OCCCO)cc3)=N[C@@]12Cc1ccccc1,-1.46,-0.084 (inactive),-3.4 (inactive),0.983 (inactive),0.565 (inactive),2.15 (inactive),0.383 (inactive),-0.362 (inactive),-3.36,0.0297,0.447 (inactive),0.821,-2.41,-2.4 (inactive),-0.335 (inactive),-0.59 (inactive)
CC(=O)c1ccc(C(O)C2C=CC3C(=O)N(C)C(=O)C3N2NC(=O)OC(C)(C)C)cc1 (configuration not stated),-1.69,1.74 (inactive),-1.04 (inactive),0.625 (inactive),0.378 (inactive),0.845 (inactive),-0.9 (inactive),-0.47 (inactive),-1.05,0.155,2.44 (inactive),0.763,-0.29,-1.11 (inactive),0.976 (inactive),0.688 (inactive)
CN(C)CCCC[C@@H]1NC(=O)[C@@H]2C[C@H](C(=O)NCc3ccc(F)cc3)[C@H](c3ccc(O)cc3)N2C1=O,-0.188,0.444 (inactive),-0.0976 (inactive),-1.14 (inactive),0.559 (inactive),-0.605 (inactive),0.012 (inactive),0.0344 (inactive),-0.0587,-0.0448,-0.23 (inactive),0.886,-0.532,-1.16 (inactive),0.336 (inactive),0.142 (inactive)
CC(C)C[C@H]1NC(=O)[C@@]23C(=O)N[C@@H](Cc4ccccc4)C2[C@H](C)[C@@]2(C)O[C@H]2C3/C=C/C/C=C\CNC(=O)[C@@H]2CCCN2C1=O (some centres not stated),-0.706,-1.43 (inactive),-0.0195 (inactive),-0.742 (inactive),0.352 (inactive),-0.162 (inactive),-0.467 (inactive),-0.0699 (inactive),0.476,0.155,1.73 (inactive),0.0626,1.18,-5.47 (inactive),0.216 (inactive),0.162 (inactive)
O=C1C2C=CC(C(O)c3ccc([N+](=O)[O-])cc3)N(Nc3ccccc3)C2C(=O)N1c1ccccc1 (configuration not stated),-0.849,-2.61 (inactive),-0.952 (inactive),-1.03 (inactive),0.791 (inactive),-0.453 (inactive),-0.46 (inactive),-0.253 (inactive),-1.81,-0.0085,0.392 (inactive),0.467,0.45,-4.48 (inactive),0.226 (inactive),-0.168 (inactive)
COCCOC(=O)N1C(=O)[C@@]2(c3cc(C#CCNC(N)=O)ccc31)[C@H](C(=O)NC[C@H](O)c1ccccc1)[C@H]1C(=O)O[C@H](c3ccccc3)[C@H](c3ccccc3)N1[C@@H]2c1ccc(OCCO)cc1,0.774,2 (inactive),-0.118 (inactive),1.14 (inactive),2.28 (inactive),2.87 (inactive),-0.0238 (inactive),-0.63 (inactive),0.381,0.135,0.561 (inactive),0.785,-0.188,-1.46 (inactive),-0.214 (inactive),-0.23 (inactive)
C=CCNC(=O)[C@H]1[C@@H]2C(=O)O[C@@H](c3ccccc3)[C@@H](c3ccccc3)N2[C@@H](c2ccccc2OCCO)[C@]12C(=O)N(C(=O)OCCOC)c1ccccc12,-0.293,1.52 (inactive),-1.04 (inactive),0.692 (inactive),2.98 (inactive),2 (inactive),0.225 (inactive),-0.369 (inactive),-2.9,0.0797,0.346 (inactive),0.814,-1.68,-4.77 (inactive),0.0539 (inactive),0.109 (inactive)
Cc1ccc(S[C@]2(C(=O)NCCN3CCOCC3)CC(=O)N(C3CCCCC3)[C@@H]2c2ccc(CO)cc2I)cc1,1.5,-0.0113 (inactive),0.482 (inactive),0.88 (inactive),-0.447 (inactive),1.27 (inactive),0.464 (inactive),0.677 (inactive),-1.29,-0.302,0.825 (inactive),0.657,-1.92,-5.68 (inactive),0.134 (inactive),0.114 (inactive)
COC(=O)[C@@]1(Cc2ccc(OC)cc2)[C@@H]2[C@@H](CC(=O)[C@H]2CC(=O)C(=O)N2CCCC2)CN1C(=O)c1ccccc1,-0.437,0.442 (inactive),-0.526 (inactive),-0.448 (inactive),0.274 (inactive),-0.148 (inactive),-0.415 (inactive),-0.394 (inactive),-1.57,-0.01,0.506 (inactive),0.807,-0.937,-2.95 (inactive),-0.961 (inactive),-1.03 (inactive)
CCOC(=O)C1=CC[C@@H](c2ccc(F)cc2)N(S(=O)(=O)c2ccc(C)cc2)[C@H]1c1ccc([N+](=O)[O-])cc1,1.09,1.18 (inactive),0.0003 (inactive),-0.554 (inactive),0.0362 (inactive),0.248 (inactive),0.253 (inactive),0.321 (inactive),-0.678,0.0077,0.1 (inactive),0.559,-1.8,0.532 (inactive),0.355 (inactive),0.593 (inactive)
CCOC(=O)C[C@H]1[C@H](OC(=O)c2ccc(-c3ccccc3)cc2)[C@@H](NC(=O)CC(C)C)c2cc(OCCCO)ccc2N1C(=O)Cc1ccc(OC)cc1,-0.378,0.605 (inactive),-0.38 (inactive),0.423 (inactive),0.35 (inactive),-0.154 (inactive),-0.181 (inactive),-0.12 (inactive),-0.306,-0.274,0.364 (inactive),-0.0598,-0.0881,-2.68 (inactive),0.568 (inactive),0.254 (inactive)
CC(C)[C@@H](C(=O)O)n1cc(-c2ccccc2)nn1,-0.606,-0.291 (inactive),-0.372 (inactive),-0.207 (inactive),-0.145 (inactive),-0.618 (inactive),0.0178 (inactive),-0.279 (inactive),-0.874,0.0402,0.767 (inactive),0.237,0.273,-0.769 (inactive),0.391 (inactive),0.0268 (inactive)
CC(C)C[C@@H]1NC(=O)[C@@H]2C[C@H](C(=O)O)[C@H](c3ccc(O)cc3)N2C1=O,-1.68,-0.568 (inactive),1.18 (inactive),0.372 (inactive),0.407 (inactive),-1.11 (inactive),2.14 (inactive),1.94 (inactive),1.16,0.254,1.84 (inactive),0.705,-0.26,-3.43 (inactive),0.873 (inactive),0.918 (inactive)
COCCOC(=O)N1C(=O)[C@@]2(c3ccccc31)[C@H](C(=O)N1CCCCCCC1)[C@H]1C(=O)O[C@H](c3ccccc3)[C@H](c3ccccc3)N1[C@@H]2c1ccc(O)cc1,0.226,-0.975 (inactive),-1.51 (inactive),-0.862 (inactive),1.32 (inactive),-0.145 (inactive),-0.0831 (inactive),-0.303 (inactive),-1.03,0.782,3.54 (inactive),0.83,-0.621,2.5 (inactive),-0.391 (inactive),-0.586 (inactive)
COC(=O)[C@@]1(Cc2ccc(OC)cc2)[C@H]2c3cc(C(=O)N(C)C)n(Cc4ccsc4Br)c3C[C@H]2CN1C(=O)c1ccccc1,-0.0214,1.52 (inactive),-0.807 (inactive),0.184 (inactive),0.0539 (inactive),1.89 (inactive),-0.656 (inactive),-0.377 (inactive),-0.907,0.452,0.197 (inactive),0.793,-1.02,-1.15 (inactive),0.0352 (inactive),0.984 (inactive)
